PubChem BioAssay AID1259312 (Keith Lab, Institute of Cancer Science, University of …, 2017)
Out of some 4,500 compounds screened, about 200 (4.4%) were called active. This is one part of a sample in which actives are shown more often than they occur.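 Rule for the calls: active = cell survival measured by absorbance rises more than 2.5-fold over infected cells without compound; inactive = the rest.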

test: survival after telomere uncapping, modulators, primary screen, cell-based (AID 1259312); settings: HCT116 + Ad-hTR-mut, MTT, 5 d; at 10 µM, active compounds read high;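 note: virus expresses mutant telomerase RNA that uncaps telomeres and kills cells; compound added 2 days after infection so exposure lasts 3 days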

SMILES	fold change
CC1(C)CC(NS(=O)(=O)c2ccccc2)CC(C)(C)N1	-1.13 (inactive)
Cc1[nH][nH]c(=O)c1C1(C(C#N)C#N)C2CC3CC(C2)CC1C3 (stereo not given)	2.9 (active)
O=[N+]([O-])c1ccccc1S(=O)(=O)n1cnc2ccccc21	3.82 (active)
CCCCOC1CC[C@@]2(C)C(=CC[C@H]3[C@@H]4CC[C@H]([C@H](C)CCCC(C)C)[C@@]4(C)CC[C@@H]32)C1 (stereo not given in full)	-1.1 (inactive)
Cc1sc(NC(=O)Cn2cnc([N+](=O)[O-])n2)c(C(N)=O)c1C	1.35 (inactive)
CCSCCOC(=O)C1=C(C)NC2=C(C(=O)CCC2)C1c1ccsc1 (stereo not given)	-1.16 (inactive)
Oc1c(Br)cc(Br)cc1C=Nc1ccc(Cl)c(Cl)c1	inactive
c1ccc(-c2nc(-c3ccccn3)nc(-c3ccccn3)n2)nc1	3.31 (active)
COc1ccc(CC2=CN(C)CC3=C2OC(N)=C(C#N)C3c2ccc(OC)cc2)cc1 (stereo not given)	1.19 (inactive)
O=C1CCCN1c1ccc(S(=O)(=O)Cl)cc1	1.34 (inactive)
S=c1[nH]nc(Cc2cccc3ccccc23)o1	-2.84 (inactive)
NNC(=O)C(=O)Nc1nccs1	-2.19 (inactive)
Cc1[nH]nc2c1C1(CCOCC1)C(C#N)=C(N)O2	-1.27 (inactive)
Nc1nnc(SCc2ccc(Cl)cc2Cl)s1	1.92 (inactive)
O=C1N=C(N2CCCC2)S/C1=C\c1ccc(Cl)cc1	-1.52 (inactive)
CC(=O)OC1CCC2(C)C(=CCC3C2CC[C@]2(C)C(C(C)=O)CCC32)C1 (stereo not given in full)	1.32 (inactive)
CS(=O)(=O)Nc1ccc(Cl)cc1Cl	-1.31 (inactive)
O=C1c2ccccc2C(O)(O)C1(O)C1(O)C(=O)c2ccccc2C1(O)O (stereo not given)	-1.12 (inactive)

SMILES	fold change
COc1ccc2nc(N=C(N)N)nc(C)c2c1	1.75 (inactive)
CNc1oc(/C=C/c2ccccc2)nc1S(=O)(=O)c1ccc(Cl)cc1	-1.12 (inactive)
O=c1[nH]c2ccc(F)cc2c(=O)c2ccccc12	1.22 (inactive)
Nc1ncnc2nc(SCCOc3ccccc3F)[nH]c12	-1.17 (inactive)
Cc1nc2ccccc2nc1C=O	-2.07 (inactive)
O=C1Oc2ccccc2C2Oc3c(c(=O)oc4ccccc34)C3(C(=O)Nc4ccccc43)C12 (stereo not given)	-1.57 (inactive)
O=C(C(=O)N1CCc2ccccc21)N1CCc2ccccc21	-1.35 (inactive)
c1ccc(-c2nc(SCc3ccon3)[nH]c2-c2ccccc2)cc1	-1.7 (inactive)
CCCCc1ccc(-c2csc(N)c2C#N)cc1	-1.78 (inactive)
CN1N=C(C(=O)O)CCC1=O	2.58 (active)
OC(c1ccccc1)c1nc2ccccc2[nH]1 (stereo not given)	-1.08 (inactive)
O=[N+]([O-])c1cc(Cl)ccc1N1CCN(c2ccc(Cl)cc2[N+](=O)[O-])CC1	2.59 (active)
O=C(CC(C(=O)O)n1ccnc1)c1ccc(C2CCCCC2)cc1 (stereo not given)	2.74 (active)
O=c1[nH]c(/C=C/c2ccc(Br)cc2)c([N+](=O)[O-])c(=O)[nH]1	3.45 (active)
OCc1ccc(O)c2ncccc12	-7.69 (inactive)
CCCCc1ccc(C2C3=C(CC(C)(C)CC3=O)OC3=C2C(=O)CC(C)(C)C3)s1	-1.42 (inactive)
CN1C(=O)c2ccc([N+](=O)[O-])cc2C1=O	1.34 (inactive)
